Experimental data taken from PubChem BioAssay (NCATS).
A number with no mark means an inactive call. Calls come from the whole dose curve; as a rule, active = well fitted inhibition curve with a large enough effect; inconclusive = small, poorly fitted or top-dose-only effect; inactive = flat fitted curve, though single readings scatter.

Biological target: DNA polymerase III PolC-type (Bacillus subtilis (strain 168)) (UniProt P13267)
Experiment: qHTS Validation Assay for the Inhibitors of DNA Replication in Gram-Positive Bacteria (AID 485295);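 note: reconstituted holoenzyme with PolC plus beta clamp SSB and primase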
Details: Gram-positive bacterial DNA replication assay; series mostly up to 57.1 µM; activity change, negative = inhibition: at the top concentration
Experimental: B Subtilis DNA polymerase III holoenzyme complex was assayed for DNA production by fluorescent detection of the double-stranded DNA product with PicoGreen dye. The holoenzyme complex was reconstituted from the following purified protein components: DNA Polymerase III, beta subunit processivity factor, SSB single-stranded DNA binding protein, and Primase. Single-stranded, circular M13Gori was used as a substrate with dNTPs and NTPs also supplied to the substrate reagent. Compounds from the NCGC collection were incubated with the holoenzyme mixture for […] at room temperature to allow binding to occur, and then the reaction was started by the addition of substrate. After 30 min incubation at room temperature, PicoGreen solution containing EDTA was added to stop the reaction and to visualize the double-stranded DNA produced. Reaction progress was measured in a ViewLux CCD imager in fluorescence intensity mode by using 480 nm excitation and 540 nm emission filter set.
1. Thaw screening compounds.
2. Label assay plates. Prepare pipette tips, reagent reservoirs, buffers and controls.
1. Thaw Enzymes, DNA template, Nucleotides and PicoGreen dye concentrate. Thawed enzymes are stable on ice for ~1
week. Other thawed components are stable indefinitely.
2. Prepare sufficient quantities of Enzyme, Substrate and PicoGreen Quench mixes (according to Table II). For the number of
compound plates being screened.
3. Ensure that the tip wash station reservoirs have clean water and turn on recirculating chiller so that the chilled deck position
1. Load 2 uL of EDTA controls (250 mM, Background, 100 % inhibition) and 2 uL of DMSO controls (Negative control, 0%
inhibition) in the screening plates (flat-bottomed black 384-well polypropylene, Greiner Bio-one).
2. Place Enzyme mix reservoir on the chiller position of the liquid handler deck. Make sure that chiller will maintain
temperature of Enzyme mix at 4degC. Substrate mix and PicoGreen Quench can be stored at room temp.
3. Program liquid handling robotics to dispense 18 uL of Enzyme mix into assay plates. Wash tips.
4. Aspirate and dispense 2 uL of compound from compound plates, mix and Incubate at room temperature for 10 minutes.
5. Aspirate 5 ul of Substrate mix, dispense into assay plates and mix by pipetting. Wash tips.
6. Incubate at room temperature (21 +/- 1 deg C) for 20 minutes.
7. Quench reactions by addition of 25 uL PicoGreen Quench mix and mix by pipetting (using HTS robotics or bulk reagent
dispenser such as a Multidrop or uFill). Keep plates in the dark or stacked until ready to read fluorescence.
8. Read fluorescence intensity of plates on plate reader using "Fluorescein (Ex 485 nm/ Em 535 nm, 0.1s)" setting.

Chain of DNA polymerase III PolC-type (Bacillus subtilis (strain 168)) (P13267 whole entry, looked up): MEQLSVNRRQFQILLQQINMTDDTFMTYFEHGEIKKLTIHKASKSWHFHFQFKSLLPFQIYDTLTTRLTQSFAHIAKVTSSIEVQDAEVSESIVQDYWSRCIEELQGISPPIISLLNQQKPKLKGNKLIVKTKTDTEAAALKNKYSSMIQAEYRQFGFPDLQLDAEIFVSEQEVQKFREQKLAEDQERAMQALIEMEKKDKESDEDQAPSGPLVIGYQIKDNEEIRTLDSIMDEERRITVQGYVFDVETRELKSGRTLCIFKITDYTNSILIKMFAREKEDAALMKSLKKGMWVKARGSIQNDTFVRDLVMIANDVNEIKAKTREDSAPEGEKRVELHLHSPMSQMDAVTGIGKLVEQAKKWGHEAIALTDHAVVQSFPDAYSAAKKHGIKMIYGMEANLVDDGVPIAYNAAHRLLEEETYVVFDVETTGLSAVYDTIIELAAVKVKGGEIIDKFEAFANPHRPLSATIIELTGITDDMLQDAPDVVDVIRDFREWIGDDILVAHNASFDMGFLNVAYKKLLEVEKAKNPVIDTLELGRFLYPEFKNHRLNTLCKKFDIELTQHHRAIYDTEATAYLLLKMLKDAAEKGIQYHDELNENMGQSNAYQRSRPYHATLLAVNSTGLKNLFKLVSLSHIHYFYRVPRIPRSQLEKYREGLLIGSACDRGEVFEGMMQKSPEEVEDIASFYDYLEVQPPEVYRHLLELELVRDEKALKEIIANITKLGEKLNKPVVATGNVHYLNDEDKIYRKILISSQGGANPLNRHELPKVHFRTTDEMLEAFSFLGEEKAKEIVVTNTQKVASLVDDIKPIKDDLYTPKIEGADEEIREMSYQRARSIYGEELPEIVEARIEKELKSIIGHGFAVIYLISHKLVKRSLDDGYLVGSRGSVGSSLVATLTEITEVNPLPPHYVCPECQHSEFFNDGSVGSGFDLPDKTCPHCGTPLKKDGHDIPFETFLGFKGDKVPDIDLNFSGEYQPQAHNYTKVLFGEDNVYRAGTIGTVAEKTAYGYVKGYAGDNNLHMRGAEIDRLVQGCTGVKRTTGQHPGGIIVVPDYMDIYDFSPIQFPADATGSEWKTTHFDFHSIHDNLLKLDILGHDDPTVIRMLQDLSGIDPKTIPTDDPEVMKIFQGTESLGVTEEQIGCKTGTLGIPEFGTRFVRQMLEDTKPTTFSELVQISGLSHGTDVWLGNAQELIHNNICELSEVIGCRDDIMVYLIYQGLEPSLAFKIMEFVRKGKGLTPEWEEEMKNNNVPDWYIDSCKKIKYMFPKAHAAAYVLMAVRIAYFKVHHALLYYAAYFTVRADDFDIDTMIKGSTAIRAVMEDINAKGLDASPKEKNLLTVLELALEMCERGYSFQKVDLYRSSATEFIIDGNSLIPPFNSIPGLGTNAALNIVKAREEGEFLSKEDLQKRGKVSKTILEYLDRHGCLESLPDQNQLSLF

Compound	activity change, negative = inhibition [%]
CC(=O)N[C@H](C(=O)O)C(C)(C)SN=O	7.43
O=C(O)CC1CC(c2ccccc2)=NO1 (stereo not given)	-7.67
Nc1nc(Cl)nc2c1ncn2[C@@H]1O[C@H](CO)[C@@H](O)[C@H]1O	5.22
O=P(O)(O)C(Cl)(Cl)P(=O)(O)O	-3.26
Cc1ccc(C(=O)O[C@H](C(=O)O)[C@@H](OC(=O)c2ccc(C)cc2)C(=O)O)cc1 (tested in a mixture with another compound)	0.847
C=C[C@@H]1CN2CC[C@@H]1C[C@H]2[C@H](O)c1ccnc2ccc(OC)cc12	0.838
Nc1ncnc2c1ncn2[C@@H]1O[C@H](COP(=O)(O)CP(=O)(O)OP(=O)(O)O)[C@@H](O)[C@H]1O	4.72
O=C(/C=C/c1ccc(O)c(O)c1)OCCc1ccccc1	-14.1
C=CC(=O)c1ccc(CCCCCC)cc1	-3.69
O=C1NC(=O)/C(=C/c2ccc(-c3ccc(F)cc3O)o2)S1	-18.5
O=c1[nH]c2cc(C(F)(F)F)ccc2n1-c1cc(C(F)(F)F)ccc1O	-9.54
CN1CCc2cc(O)c(O)cc2C(c2ccccc2)C1 (stereo not given)	5.48
Nc1nc(Nc2ccccc2)nc2c1ncn2[C@@H]1O[C@H](CO)[C@@H](O)[C@H]1O	0.316
COc1ccc(/C=C/C(=O)Nc2ccccc2C(=O)O)cc1OC	-2.37
NCCCCC(=O)O	-1.8
O=C(O)CC1CCCc2ccccc2C1O (stereo not given)	5.16
NC(=S)c1ccc[n+]([C@@H]2O[C@@H](COP(=O)([O-])OP(=O)(O)OC[C@H]3O[C@@H](n4cnc5c(N)ncnc54)[C@H](OP(=O)(O)O)[C@@H]3O)C(O)C2O)c1 (stereo not given in full)	1.72
NC[C@H]1O[C@@H](n2cnc3c(N)ncnc32)[C@H](O)[C@@H]1O	-3.92
CC1(C)CCC=[N+]1[O-]	-4.22
CC1CN(S(=O)(=O)c2cccc3cnccc23)CCN1 (stereo not given)	-2.42

Compound	activity change, negative = inhibition [%]
O=[N+]([O-])c1ccc(CSc2ncnc3c2ncn3[C@@H]2O[C@H](CO)[C@@H](O)[C@H]2O)cc1	9.78
COc1cccc(OC)c1OCCNCC1COc2ccccc2O1 (stereo not given)	1.83
NCC1OC(O[C@H]2[C@H](O)[C@@H](OC3C(O)C(N)CC(N)C3OC3OC(CO)C(O)C(O)C3N)O[C@@H]2CO)C(N)C(O)C1O (stereo not given in full)	0.335
CC(C)CC(NP(=O)(O)O[C@@H]1O[C@@H](C)[C@H](O)[C@@H](O)[C@H]1O)C(=O)NC(Cc1c[nH]c2ccccc12)C(=O)O (stereo not given in full)	5.14
NCCCCCCCCCCN	2.14
N[C@@H](CC(=O)O)C(=O)O	5.58
CN1C2CC(OC(=O)[C@H](CO)c3ccccc3)CC1C1OC12 (stereo not given in full)	10.1
NS(=O)(=O)C#Cc1ccccc1	1.39
CNc1ncnc2c1ncn2[C@@H]1O[C@H](CO)[C@@H](O)[C@H]1O	3.88
Oc1cc2c(cc1O)CN(C(=S)NCCc1ccc(Cl)cc1)CCC2	-6.68
CC(C)ON([C@@H](C(=O)NO)C(C)C)S(=O)(=O)c1ccc(-c2ccccc2)cc1	-11
CN1CCC[C@H]1c1cccnc1	-0.0747
CN1CC(=O)N/C1=N/C(=O)Nc1cccc(Cl)c1	3
CCCCCC(O)c1cccc(OCc2ccc3ccccc3n2)c1 (stereo not given)	-15.4
C=CC(C)=C[C@@]1(C)SC(=O)C(C)=C1O	2.98
O=C(O)CNC(=O)C(CS)Cc1ccccc1 (stereo not given)	3.46
C[N+](C)(C)CCOP(=O)(O)OP(=O)([O-])OC[C@H]1O[C@@H](n2ccc(N)nc2=O)[C@H](O)[C@@H]1O	5.2
CC(C)NC[C@H](O)COc1cccc2[nH]ccc12	0.805
O=C(c1cc(O)c(O)c([N+](=O)[O-])c1)c1ccccc1F	-9.75
CN(C)CCC(c1ccc(Cl)cc1)c1ccccn1 (stereo not given)	-4.62
